# KB-3-1 tox = kills parental KB-3-1 adenocarcinoma cells. KB-3-1 viability, CellTiter-Glo ATP luminescence, 72 h. Potency, µM (highest dose often 46.1 µM), hits mostly cytotoxic. actives 1.4% (n = 400,000); note: % is set by controls: 0 for no effect and ±100 for the full control effect; nearly all actives have a fitted effect of over 60% in size
#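 Using CellTiter-Glo luminescence, growth of non-resistant KB-3-1 adenocarcinoma cells is assessed 72 h after pin-tool compound addition at 37 °C. Normalized responses across the concentration series yield fitted curves.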
# ATXN2 expr inh = ATXN2 expression inhibition; HEK-293 ATXN2-luciferase reporter, luminescence, 24 h; Potency, µM (doses to about 57 µM), for the others: at the highest dose activity change, negative = inhibition, actives largely listed as inhibitors; actives 0.72% (n = 360,000); note: % is set by controls: 0 for no effect and ±100 for the full control effect; nearly all actives have a fitted effect of over 55% in size
#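 ATXN2-luciferase reporter cells (luciferase flanked by upstream and downstream ATXN2 gene portions) were treated 24 h at 37 °C with compounds at up to 57 uM. SteadyGlo luminescence gave expression; GF-AFC fluorescence gave viability.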
# KB-V1 cytotox = kills drug-selected multidrug resistant KB-V1 cells | Potency, µM (doses to about 46.1 µM), hits mostly cytotoxic | KB-V1 MDR cells viability, CellTiter-Glo, 72 h | actives 3.4% (n = 400,000); note: % is set by controls: 0 for no effect and ±100 for the full control effect; nearly all actives have a fitted effect of over 60% in size
#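 qHTS viability screen in drug-selected KB-V1 MDR cells: 72 h compound treatment at 37 degrees C, ATP luminescence end point.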
# HT1080 IDH1KD tx = HT-1080 IDH1 knockdown cell toxicity (counter line); HT-1080 IDH1 knockdown viability, ATP luminescence, 48 h; Potency, µM (top dose mostly 46.1 µM), without a hit: at the top dose activity, negative = toxicity, most hits filed as cytotoxic; actives 2% (n = 360,000);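 note: 0% = DMSO wells and -100% = cell-free medium wells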
#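 In this qHTS, HT-1080 cells depleted of IDH1 are exposed for 48 h at 37 °C to compound titrations. Toxicity is scored from CellTiter-Glo luminescence, with DMSO as full viability and medium alone as none.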
# ATXN viability = viability counter-screen for ATXN expression inhibitors; S2 cells (HEK-293 line with an ATXN2-luciferase reporter) viability, CellTiter-Fluor protease fluorescence, 24 h; actives 0.49% (n = 400,000); AID 651635; Potency, µM (titrated, usually from 56.7 µM), hits mostly cytotoxic; note: nearly all actives have a fitted effect of over 40% in size
# HT1080NT lethal = kills 2HG-producing HT-1080-NT fibrosarcoma cells. actives 1.6% (n = 360,000). Potency, µM (top dose mostly 46.1 µM), for inactives: top-dose activity, negative = less viability, hits mostly cytotoxic. HT-1080-NT fibrosarcoma viability, CellTiter-Glo ATP luminescence, 48 h;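 note: NT is the 2HG producing partner of a matched IDH1 knockdown line; 0% = DMSO-treated cells and -100% = media-only wells without cells; nearly all actives have a fitted effect of over 55% in size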
#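 Viability of the 2HG-overproducing fibrosarcoma line after 48 hours of compound exposure at 37 degrees C was determined by luminescence with CellTiter-Glo, and concentration-effect curves were then fitted and categorized.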
# Numbers without * were called inactive; i = inactive; u = inconclusive; x = not tested or not shown; ! = not active in a repeat. An excerpt weighted towards active compounds, which were near 6.2% of everything screened. Calls come from the whole dose curve; as a rule, active = well fitted curve in the direction sought with a large enough effect; inconclusive = small, poorly fitted or top-dose-only effect, or another doubt; inactive = no such curve, though single readings can be large; an effect the other way counts as inactive or inconclusive. Potency is the fitted concentration of half-maximal effect.
SMILES,KB-3-1 tox,ATXN2 expr inh,KB-V1 cytotox,HT1080 IDH1KD tx,ATXN viability,HT1080NT lethal
Cc1nn(C)c(Cl)c1S(=O)(=O)N(Cc1ccco1)c1ncnc2nc[nH]c12,i,x,i,x,x,x
Cc1ccc(S(=O)(=O)Nc2c(C)nn(C)c2C)cc1,i,1%,i,-5%,i,7%
Cc1ccc(-n2c(=O)[nH]c3cc(C(=O)NCc4ccccc4)ccc3c2=O)cc1,i,23%,u,x,i,x
CCC(CC)c1nnc(NC(=O)C2CC(=O)N(c3ccc4c(c3)OCCO4)C2)s1 (centres undefined),i,3%,21µM*,11%,i,-6%
O=C(C[n+]1cccc2ccccc21)c1ccc(NC(=O)c2ccccc2)cc1,i,0%,i,-8%,i,-9%
Cc1cccc2c(C(O)c3cn(C)c4ccccc34)c[nH]c12 (centres undefined),i,x,i,x,x,x
O=C1CCCC2=C1C1(CCSCC1)N=C(Nc1nc3ccccc3o1)N2,i,x,i,x,x,x
CCN(CC)S(=O)(=O)c1ccc(N2CCCC2)c(NS(=O)(=O)c2ccc(OC)cc2)c1,i,0%,4.1µM*,0%,i,-2%
COc1nc(NC(C)(C)C)nc(Oc2ccc(=O)n(-c3ccccc3)n2)n1,i,1%,21µM*,-10%,i,1%
Cc1cccc(C(=O)NNC(=O)c2cc3cc4ccccc4nc3s2)c1,i,-23%,i,21µM*,i,u
O=C1c2ccccc2C2=Nc3ccccc3SC(c3cccc(F)c3)C12 (centres undefined),21µM*,u,16µM*,u,u,u
CSc1nnc(CNC(=O)/C=C/c2ccccc2Cl)n1-c1ccc(F)cc1,x,x,x,x,i,x
CCCc1cc(C(=O)N/N=C/c2ccc(C)o2)c2ccccc2n1,u,-13%,u,21µM*,i,u
O=C(O)CNC(=O)CNC(=O)CNC(=O)CSC(=O)c1ccccc1,x,11%,x,x,i,x
Oc1cc2cc(-c3csc(-c4ccc(F)cc4)n3)cc3c2n1CCC3,u,x,i,x,x,x
Cc1ccc(S(=O)(=O)Nc2cccc(C(=O)NCc3cccnc3)c2)cc1F,7.3µM*,-12%,i,6.5µM*,i,u
O=C(N1CCN(c2cccc(Cl)c2)CC1)C1(c2cccs2)CCOCC1,u,-22%,4.6µM*,0%,i,2%
Cc1ccccc1-c1nnc2c3ccccc3c(C)nn12,u,3%,7.3µM*,6%,i,9%
CC(C)(C)OC(=O)NCCCCCNC(=O)c1nc[nH]c1C(=O)NCCCCCNC(=O)OC(C)(C)C,u,22µM*,u,-14%,25µM*,-25%
CCc1ccc(OCC(=O)Nc2ncn[nH]2)c(Br)c1,i,u,i,x,i,x
CCOc1c(C)cc(-c2ncccc2O)cc1C,u,10%,13µM*!,-20%,i,-1%
CC(=O)c1cccc(NC(=O)Cn2c(=O)oc3cc(S(=O)(=O)NCc4ccccc4)ccc32)c1,i,x,i,x,x,x
O=[N+]([O-])c1ccccc1-c1ccc(/C=N/n2cnnc2)o1,i,3%,u,-21%,i,5%
CCCS(=O)(=O)N1CC(=O)N(c2ccccc2C)C(C)(C(=O)NC2CCCCC2)C1 (centres undefined),i,x,i,x,x,x
COc1ccc(S(=O)(=O)Oc2ccc3ccccc3c2)cc1,u,32%,16µM*,-6%,i,-21%
SMILES,KB-3-1 tox,ATXN2 expr inh,KB-V1 cytotox,HT1080 IDH1KD tx,ATXN viability,HT1080NT lethal
Cn1cc(S(=O)(=O)N2CCCCCC2)cc1C(=O)Nc1ccccc1F,i,-8%,i,x,i,x
Cc1nc([N+](=O)[O-])cn1CC(O)c1ccc2c(c1)OCCO2 (centres undefined),i,x,i,x,x,x
N#C/C(=C\c1cccc(O)c1)C(=O)N1CCCCC1,i,15%,u,-11%,i,-1%
COc1cccc(/C=N/n2c(-c3ccco3)nc3ccccc3c2=O)c1,i,-9%,2.6µM*,-1%,i,-9%
CCOc1ccccc1CNC(=O)c1cc(-c2ccc(C)c(C)c2)nc2ccccc12,i,6%,i,x,i,x
O=S(=O)(c1ccccc1)N1CCN(C(=S)NCc2ccccc2)CC1,i,-23%,u,-8%,i,2%
Cc1cccc(C)c1NC(=O)CC12CCCN1CCC2,x,-2%,x,x,i,x
CCCCCCNC(=O)Nc1nnc(-c2ccncc2)s1,u,x,i,x,x,x
CO[C@H]1[C@H](NC(=O)c2ccco2)c2ccccc2C12CCN(Cc1cnc(N(C)C)s1)CC2,x,x,x,x,i,x
CCCc1nc2oc3c(Cl)ncnc3c2c2c1CCCC2,u,u,i,18%,u,11%
CCOc1ccc(CCNC(=O)c2ccc3[nH]c(C)c(C)c3c2)cc1,i,x,i,x,x,x
Cc1ccc(C(=O)Nc2cccc(-c3cnc4ccccc4n3)c2)cc1,i,3%,i,20%,u,-6%
CCOc1ccc(-n2nc3ccc(NC(=O)CC)cc3n2)cc1,i,8%,i,u,i,u
CC(C)(CNS(=O)(=O)c1ccc2c(c1)OCCO2)N1CCOCC1,i,x,i,2%,i,11%
COC(=O)c1cccc(Nc2c3c(nc4ccccc24)CCC3)c1,21µM*,-31%,18µM*,16µM*,i,21µM*
CCC1CN(Cc2cccc3nccnc23)Cc2cc(OC)ccc2O1 (centres undefined),x,x,x,x,i,x

# From PubChem
